# DUSP3 inh = inhibitors of human VHR1 phosphatase (DUSP3); AID 1654; inhibition, % at 13.3 µM; 0.52% of 290,000 active; recombinant VHR phosphatase, pNPP absorbance; in the data active means inhibition above about 50%
# Target sequence (P51452 whole entry, looked up): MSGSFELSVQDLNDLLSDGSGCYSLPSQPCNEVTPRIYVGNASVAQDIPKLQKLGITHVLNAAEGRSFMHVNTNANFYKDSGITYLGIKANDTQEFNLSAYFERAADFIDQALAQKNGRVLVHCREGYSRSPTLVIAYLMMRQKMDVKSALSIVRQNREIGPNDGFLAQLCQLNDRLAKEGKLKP
# PriA SSB inh = inhibitors of Klebsiella pneumoniae PriA binding to SSB C-terminal tail; AlphaScreen SSBct-PriA binding, biotinylated peptide; inhibition, % at 33 µM; 0.6% of 430,000 active; in the data active means inhibition mostly above about 37%, no sharp cut-off; inactive means mostly below about 20%;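 further: plate controls were negative control peptide for no effect and reference peptide for full effect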
# CCHF vOTU inh-1 = CCHFV vOTU protease inhibition | inhibition, % at 11.5 µM | Pep-AMC fluorescence | 0.55% of 370,000 active; further: 0% = vehicle wells with enzyme and 100% = no enzyme wells
# Sa RN4220 lethal = S. aureus RN4220 growth inhibition; 0.33% of 330,000 active; OD600, 16 h; inhibition, % (test concentration not listed); AID 1259311; in the data active means inhibition above about 85%;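 further: plate controls were untreated cells for no effect and reference antibiotic for full effect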
# ugtP null kill = kills S. aureus RN4220 lacking UgtP. growth inhibition, % (test concentration not listed). S. aureus RN4220 ugtP deletion, OD600 growth, 16 h. AID 1259309. 0.54% of 330,000 active; in the data active means growth inhibition above about 68%;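 further: plate controls were untreated wells for no effect and antibiotic for full effect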
# CCHF vOTU inh-2 = CCHFV vOTU protease inhibition, confirmation; shares compounds with CCHF vOTU inh-1; Recombinant CCHFV vOTU, Pep-AMC fluorescence; inhibition, % at 11.5 µM; 17% of 1,900 active
# * hit, by the source's call; / = no result given. In the library only some 1.5% were active in any assay of this set; here they are far more common. Unless noted, no stated cut-off is given here; in the data, active means inhibition above about 30%; inactive means the rest.
SMILES,DUSP3 inh,PriA SSB inh,CCHF vOTU inh-1,Sa RN4220 lethal,ugtP null kill,CCHF vOTU inh-2
CCc1ccc([C@H]2[C@@H]3C(=O)C[C@@H]4C(=O)N(C)C(=O)[C@@H]4[C@@H]3CN2S(=O)(=O)c2ccc(C)cc2)cc1,/,/,30.4*,/,/,-7.0
CCNC(=O)N1CCN(c2ccc(N3CCN(C(=O)NCC)[C@@H](C)C3)c(C)c2)[C@H](C)C1,/,/,34.7*,/,/,-12.1
Cc1ccc(C)c(-c2ccc(SCC(=O)Nc3cc(C)on3)nn2)c1,/,14.0,/,/,/,/
O=C(CSc1nnc(-c2ccccc2Cl)o1)N1CCCCC1,2.4,-17.0,-7.0,-0.8,6.7,/
Cc1cc2cc(CNC(=S)NC(C)(C)C)ccc2n1C,/,47.9,/,/,/,/
COc1ccc(-c2cc(=Nc3ccccc3)c3cc(C)ccc3o2)cc1,1.9,28.9,-147.1,-4.4,-12.9,/
CCc1nnc(N/N=C/c2ccc(O)c(OC)c2)n1N,0.1,/,77.3*,/,/,-1.9
COc1cccc(OC)c1C(=O)NCc1sc2nc(-c3ccc(F)cc3)cn2c1C,/,-10.0,/,/,/,/
O=C(NCC(c1ccsc1)N1CCCCCC1)C(=O)Nc1ccc(F)c(F)c1 (stereo not given),/,0.0,/,/,/,/
Nn1cnnc1N/N=C\c1ccc(-c2ccccc2[N+](=O)[O-])o1,17.0,/,97.3*,/,/,3.1
CCCc1cc(=O)oc2cc(C)cc(OCc3nn[nH]n3)c12,17.9,-24.9,-48.1,6.4,-0.5,/
C=CCN1C=CC(=C/C=C(/C#N)C(=O)OCC)C=C1,-1.0,-3.4,38.3*,1.2,-5.8,29.7*
Cc1nnc(N/N=C/c2ccc(O)c([N+](=O)[O-])c2)[nH]c1=O,28.2,/,32.5*,/,/,6.4
C(=N\Nc1ncnc2sc3c(c12)CCC3)/c1ccncc1,50.2*,/,34.2*,/,/,-4.2
O=C(O)c1cc(NN=Cc2ccc(N3CCOCC3)s2)ccc1Cl,/,0.2,/,10.9,5.4,/
O=[N+]([O-])c1ccc(N2CCOCC2)c(S(=O)(=O)N2CCOCC2)c1,11.9,-10.1,3.7,4.0,0.1,/
CC1(C)Nc2cccc3cccc(c23)N1,/,10.2,33.4*,2.7,-1.3,-104.0
CN(C)S(=O)(=O)c1cccc(NC(=S)Nc2cccc3cnccc23)c1,13.1,2.2,39.8*,5.1,8.6,89.0*
Cc1cnnn1-c1ccc(C(=O)Nc2ccccc2C#N)cc1,/,-17.0,/,/,/,/
CC(C)C[C@H](NC(=O)c1nc[nH]c1C(=O)NC1CCN(C(=O)OC(C)(C)C)CC1)C(=O)OCc1ccccc1,-4.1,0.5,31.2*,/,/,13.5
CN(CC(=O)Nc1ccccc1Cl)C(=O)COC(=O)c1ccc([N+](=O)[O-])s1,/,12.3,77.7*,15.7,7.9,39.2*
COc1ccc([C@H]2N[C@]3(CCCN(Cc4cccn4C)C3=O)[C@H]3C(=O)N(C)C(=O)[C@@H]23)cc1,/,/,-9.7,/,/,/
Cc1nc(C)c(C(=O)N2CCCC(Oc3nccnc3N(C)C)C2)s1 (stereo not given),/,-3.0,/,/,/,/
COC(=O)c1ccc(Nc2nc(-c3ccccc3)c3cc(Br)ccc3n2)cc1,/,-9.0,/,/,/,/
CSCC(=O)NC1CCCc2c1cnn2-c1cc(F)cc(F)c1 (stereo not given),-1.9,-16.5,30.2*,1.4,5.6,-25.6
SMILES,DUSP3 inh,PriA SSB inh,CCHF vOTU inh-1,Sa RN4220 lethal,ugtP null kill,CCHF vOTU inh-2
Cc1c(C(=O)N/N=C/c2ccc(-c3ccccc3[N+](=O)[O-])o2)sc(N)c1C#N,-12.4,/,42.5*,/,/,-6.5
O=C(CSc1ccc(NC(=O)c2ccccc2F)nn1)NCc1cccs1,/,-7.0,/,/,/,/
O=C(CSCc1ccc(Cl)cc1)Nc1ccc(-c2nnc(-c3ccccc3)o2)cc1,13.6,-8.2,31.6*,/,/,-16.3
Cc1ccc(Cn2ccc(=O)c(OCc3c(Cl)cccc3Cl)c2C)cc1,11.6,-9.2,30.3*,0.1,3.7,7.4
CCCc1sc(N)nc1-c1ccc(C)cc1,-2.5,14.1,32.8*,6.4,40.1,-15.0
CSc1ncccc1C(=O)NCc1cccnc1-c1cccs1,/,-6.0,/,/,/,/
Nc1[nH][nH]c(=O)c1N=Nc1cccc(Cl)c1,29.6,17.1,31.7*,11.1,-0.5,11.1
Fc1cccc(Cc2c(-c3ccco3)nc3c(Cl)cc(C(F)(F)F)cn23)c1,/,/,31.2*,/,/,-4.2
O=[N+]([O-])c1ccc(Cl)c2cccnc12,8.6,-3.4,9.6,1.6,-3.4,/
Cc1cc2oc(=O)cc(CN3CCCC3)c2cc1Cl,/,/,28.3,/,/,/
O=C(O)c1ccccn1,/,55.3,-8.7,/,/,/
O=C(Cn1c(S(=O)(=O)Cc2ccccc2)nc2ccccc21)N1CCCc2ccccc21,/,5.0,/,/,/,/
O=C(CCc1ccccc1)Nc1ccncc1,-7.5,-1.4,49.7*,1.3,5.5,-16.1
CCCC(=Nc1ccc(N)cc1)C1=C(O)C(C(=O)OC)C(C)(C)CC1=O (stereo not given),14.6,11.4,102.7*,3.4,-1.0,3.2
COc1ccc(CCN2CCCC(CN(C)Cc3cc(OC)ccc3OC)C2)cc1 (stereo not given),-1.9,3.3,-4.1,-1.9,0.3,/
CCOc1ccc(S(=O)(=O)N2CCC[C@@H]2CS(=O)(=O)c2ccccc2)cc1F,/,-11.0,/,/,/,/
CCOc1ccc(N=Cc2ccc([N+](=O)[O-])cc2)c(O)c1,/,/,35.2*,/,/,-2.7
COC(=O)c1c(NC(=O)c2ccco2)sc(C(=O)N(C)C)c1C,13.2,-18.8,32.5*,2.9,-4.0,8.2
CC(C)C[C@H](NC(=O)c1nc[nH]c1C(=O)NCCCCCNC(=O)OC(C)(C)C)C(=O)OCc1ccccc1,21.2,4.2,30.3*,/,/,15.7
COc1ccccc1CCNC(=O)CSc1nnc2ccc(-c3ccco3)nn12,/,4.0,/,/,/,/
C[n+]1cccc2cccc([O-])c21,17.9,1.1,57.7*,5.3,5.3,95.5*
FC(F)(F)c1ccc(CNCCc2ccc3c(c2)OCO3)cc1,27.1,-9.7,29.6*,3.9,0.2,-14.2
O=C(C1CC1)N1CCc2ccc(NS(=O)(=O)c3ccc(F)cc3F)cc21,/,-11.0,/,/,/,/
CCOC(=O)c1cn(-c2ccc([N+](=O)[O-])cc2)c2cc(Cl)c([N+](=O)[O-])cc2c1=O,1.2,-11.4,0.7,2.8,-2.0,/
Cc1cc(C(=O)OCC(=O)N2CCCC2)c2ccccc2n1,27.3,1.6,-13.6,6.4,6.2,/
SMILES,DUSP3 inh,PriA SSB inh,CCHF vOTU inh-1,Sa RN4220 lethal,ugtP null kill,CCHF vOTU inh-2
O=C(Nc1ccc(-c2nc3ccccc3[nH]2)cc1)c1ccc2c(c1)OCO2,20.0,4.0,36.1*,3.4,-9.4,-39.2
COc1ccc(S(=O)(=O)Nc2cc(SCC(=O)O)c(O)c3ccccc23)cc1,5.9,-29.9,102.1*,21.7,-2.2,38.9*
Cc1nc2ccccn2c1C(=O)N/N=C/c1ccc([N+](=O)[O-])o1,15.5,/,13.0,/,/,/
CC1(C)C[C@@H]1N,/,-11.0,/,/,/,/
COc1cccc(C(=O)NC2CC(O)C(CO)C2)c1OC (stereo not given),/,-22.0,/,/,/,/
O=C1CCN(CC2CCCCC2)C=C1C(=O)c1ccccc1,/,-18.2,32.5*,/,/,-12.8
